Only some compounds are listed: those with a hit (about 3% of all), similar ones and a draw of the others.
BioA inh: BioA (M. tuberculosis) enzyme inhibition; purified M. tuberculosis BioA enzyme, plate reader; inhibition, % at 9.99 µM; hit rate 0.096% among 360,000; in the data active means inhibition above about 40%
Rv3671c protease: inhibitors of M. tuberculosis serine protease Rv3671c; hit rate 0.048% among 320,000; inhibition, % at 5.96 µM; P9WHR9; AID 2606; in the data active means inhibition above about 38%;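 further: extracellular domain of Rv3671c used as enzyme; 0% = enzyme with DMSO and 100% = no enzyme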
Target sequence (P9WHR9 whole entry, looked up, the tested form may be a part): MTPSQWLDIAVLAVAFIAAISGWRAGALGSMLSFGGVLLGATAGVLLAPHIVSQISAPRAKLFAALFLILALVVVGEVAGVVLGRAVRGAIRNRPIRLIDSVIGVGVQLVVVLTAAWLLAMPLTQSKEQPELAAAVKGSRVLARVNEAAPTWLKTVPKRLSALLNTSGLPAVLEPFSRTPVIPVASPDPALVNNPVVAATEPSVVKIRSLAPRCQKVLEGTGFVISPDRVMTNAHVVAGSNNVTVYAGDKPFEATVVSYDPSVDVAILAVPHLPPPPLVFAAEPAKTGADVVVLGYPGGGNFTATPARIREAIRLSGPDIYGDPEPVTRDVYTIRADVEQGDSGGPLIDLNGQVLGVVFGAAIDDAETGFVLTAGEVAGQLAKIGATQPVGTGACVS
FBA Mtb inh: inhibitors of M. tuberculosis fructose-bisphosphate aldolase; P9WQA3; purified M. tuberculosis FBA, fluorescence read-out; inhibition, % at 1 µM; hit rate 2.3% among 360,000; AID 588726;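 further: 0% = vehicle and 100% = reference inhibitor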
FadD28 FP inh: blocks FadD28 binding to the bisubstrate probe; fluorescence polarization; inhibition, % at 12.5 µM; hit rate 0.22% among 360,000; AID 588549; in the data active means inhibition above about 8.5%, passing the limit was not always enough
GDH-TPI counter-1: GDH-TPI coupled enzyme inhibition counter-screen | GDH-TPI coupled enzyme counterscreen, NADH absorbance | inhibition, % at 4.8 µM | hit rate 1.2% among 360,000 | AID 588335; in the data active means inhibition above about 30%;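 further: 0% = DMSO wells and 100% = wells lacking the enzyme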
Mtb FBA confirm: confirmation of M. tuberculosis fructose-bisphosphate aldolase inhibitors. shares compounds with FBA Mtb inh. purified M. tuberculosis FBA, fluorescence read-out. inhibition, % at 1 µM. hit rate 78% among 5,600. AID 651616;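 further: 0% = vehicle wells and 100% = reference inhibitor wells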
GDH-TPI counter-2: counter-screen for M. tuberculosis FBA inhibitors: GDH-TPI coupled enzyme inhibition; shares compounds with FBA Mtb inh; GDH-TPI coupled enzyme counterscreen, fluorescence; inhibition, % at 1 µM; hit rate 81% among 5,600; in the data active means inhibition above about 10%
GDH-TPI DR: GDH-TPI dose response counter-screen for Mtb FBA; shares compounds with FBA Mtb inh; GDH-TPI coupled enzyme assay, fluorescence, artifact counterscreen; IC50, µM; hit rate 79% among 170; AID 652145; call rule not given here
Active calls of the source: *. Unless noted, no stated cut-off is given here; in the data, active means inhibition above about 27%; inactive means the rest.

What do the screens show for `CS(=O)(=O)Nc1ccccc1C(=O)NC1CC2CCC1C2` (stereo unspecified)?
BioA inh: 1; Rv3671c protease: -2; FBA Mtb inh: 37*; FadD28 FP inh: -1; GDH-TPI counter-1: 4; Mtb FBA confirm: 65*; GDH-TPI counter-2: 49*

How did CCOC(=O)N1CCC(N2CCCC(C(=O)c3cc(C)c(OC)c(C)c3)C2)CC1 (stereo unspecified) do in these assays?
Rv3671c protease: 5; FBA Mtb inh: 0; FadD28 FP inh: -1; GDH-TPI counter-1: -6

How did O=C(Cc1cccs1)Nc1ccc(-c2nnc(-c3ccco3)o2)cc1 do in these assays?
Rv3671c protease: -10; FBA Mtb inh: 49*; FadD28 FP inh: -1; GDH-TPI counter-1: 7; Mtb FBA confirm: 83*; GDH-TPI counter-2: 67*

How did Cc1cc(C(=O)Nc2cccc3c2O[C@@H](CN(C)C)[C@@H](C)CN([C@H](C)CO)C3=O)n(C)n1 do in these assays?
BioA inh: -1

How did CCCCNC(=O)COC(=O)c1cc2c(C)nn(-c3ccccc3)c2s1 do in these assays?
Rv3671c protease: -5; FBA Mtb inh: 29*; FadD28 FP inh: -2; GDH-TPI counter-1: 14; Mtb FBA confirm: active; GDH-TPI counter-2: 178*

How did CC(C)CNC(=O)c1cc2nc(C3CC3)cc(C(F)(F)F)n2n1 do in these assays?
BioA inh: 0; Rv3671c protease: -6; FBA Mtb inh: 79*; FadD28 FP inh: -1; GDH-TPI counter-1: 13; Mtb FBA confirm: 62*; GDH-TPI counter-2: 61*

Results for C[C@@H]1CN([C@H](C)CO)C(=O)c2cc(-c3ccccc3)cnc2O[C@H]1CN(C)C ?
BioA inh: -2

What do the screens show for `O=C(C[C@H]1C=C[C@@H](NC(=O)c2cccc(F)c2)[C@@H](CO)O1)Nc1nccs1`?
BioA inh: 1

What do the screens show for `COc1ccc(CC(=O)Nc2ccc(-c3cn4ccccc4n3)cc2)cc1OC`?
BioA inh: 0; Rv3671c protease: 7; FBA Mtb inh: 71*; FadD28 FP inh: -4; GDH-TPI counter-1: 16; Mtb FBA confirm: -6; GDH-TPI counter-2: -6

How did COc1cc2c(cc1NC(=S)Nc1ccccc1C)oc1ccccc12 do in these assays?
BioA inh: -5; Rv3671c protease: 4; FBA Mtb inh: 111*; FadD28 FP inh: -2; GDH-TPI counter-1: 36*; Mtb FBA confirm: 56*; GDH-TPI counter-2: 43*

How did Cc1cc(C(=O)Nc2cccc3c2O[C@@H](CN(C)CC2CCCCC2)[C@H](C)CN([C@H](C)CO)C3=O)n(C)n1 do in these assays?
BioA inh: 1

How did O=c1ccc(-c2nc3cc(Cl)ccc3n2Cc2ccccc2)c[nH]1 do in these assays?
Rv3671c protease: 2; FBA Mtb inh: 8; FadD28 FP inh: -4; GDH-TPI counter-1: -2

How did CCC(C)(C)n1nnnc1CN1CCC(NC(=O)c2ccc(Br)cc2)CC1 do in these assays?
BioA inh: 0; Rv3671c protease: 5; FBA Mtb inh: 33*; FadD28 FP inh: -1; GDH-TPI counter-1: 4; Mtb FBA confirm: 4; GDH-TPI counter-2: -2

How did Cc1ccc(-n2nc3ccc(N)cc3n2)cc1C do in these assays?
BioA inh: 0; Rv3671c protease: -26; FBA Mtb inh: 27*; FadD28 FP inh: 3; GDH-TPI counter-1: 12; Mtb FBA confirm: 15; GDH-TPI counter-2: 10; GDH-TPI DR: 1.5*

What do the screens show for `Nc1cc(Cl)ccc1C(=O)OCC(=O)NCC1CCCO1` (stereo unspecified)?
BioA inh: -2; Rv3671c protease: -5; FBA Mtb inh: 53*; FadD28 FP inh: 0; GDH-TPI counter-1: 15; Mtb FBA confirm: 106*; GDH-TPI counter-2: 74*

What do the screens show for `CCOC(=O)N1CCN(CC(O)COC2CC(C)CCC2C(C)C)CC1` (stereo unspecified)?
Rv3671c protease: 3; FBA Mtb inh: 34*; FadD28 FP inh: 0; GDH-TPI counter-1: 2; Mtb FBA confirm: 13; GDH-TPI counter-2: -7; GDH-TPI DR: >10

Results for CCn1ncc(-c2ccnc3cc(C(=O)O)nn23)c1C ?
Rv3671c protease: 5; FBA Mtb inh: 68*; FadD28 FP inh: -2; GDH-TPI counter-1: 9; Mtb FBA confirm: 137*; GDH-TPI counter-2: 131*

Results for COc1ccc2c(CN3CCN(C(C)=O)CC3)cc(=O)oc2c1 ?
BioA inh: 6; FBA Mtb inh: 3; FadD28 FP inh: -11

What do the screens show for `COc1ccc(-c2[nH]nc3oc(=O)cc(C)c23)cc1`?
BioA inh: 4; Rv3671c protease: -10; FBA Mtb inh: 43*; FadD28 FP inh: 0; GDH-TPI counter-1: 12; Mtb FBA confirm: 11; GDH-TPI counter-2: -5; GDH-TPI DR: 3.4*

Results for CCOC(=O)C1CCN(S(=O)(=O)c2ccc(C(C)(C)C)cc2)CC1 ?
Rv3671c protease: -1; FBA Mtb inh: -3; FadD28 FP inh: -3; GDH-TPI counter-1: -4

Results for Cn1c(NC(=O)c2ccc(F)cc2)nc2ccccc21 ?
BioA inh: -2; FBA Mtb inh: -1; FadD28 FP inh: -2; GDH-TPI counter-1: 15

Results for CC(=O)N(C[C@@H]1N[C@@H](CO)[C@H]1c1ccc(-c2ccc(F)cc2)cc1)C(C)C ?
BioA inh: 2

Results for COc1ccc(OC)c(N)c1 ?
BioA inh: 0; Rv3671c protease: 18; FBA Mtb inh: -1; FadD28 FP inh: -2; GDH-TPI counter-1: 9

How did CCOc1c2ccc(C(=O)NCCCCc3ccccc3)cc2nn1CC do in these assays?
BioA inh: -1; Rv3671c protease: 0; FBA Mtb inh: 48*; FadD28 FP inh: 1; GDH-TPI counter-1: 11; Mtb FBA confirm: 5; GDH-TPI counter-2: -1

Results for O=C(C[C@H]1CC[C@@H]2[C@H](COC[C@H](O)CN2Cc2cccc(-c3ccncc3)c2)O1)N1CCN(c2ccccc2)CC1 ?
BioA inh: -1

Results for O=C(O)c1ccc(-c2nc3ccccc3s2)o1 ?
BioA inh: -1; Rv3671c protease: -1; FBA Mtb inh: 44*; FadD28 FP inh: 0; GDH-TPI counter-1: 42*; Mtb FBA confirm: 35*; GDH-TPI counter-2: 29*

How did CCN1C(=O)CS/C1=N\S(=O)(=O)c1ccc(C)cc1 do in these assays?
BioA inh: -1; Rv3671c protease: -2; FBA Mtb inh: 47*; FadD28 FP inh: -2; GDH-TPI counter-1: 4; Mtb FBA confirm: 77*; GDH-TPI counter-2: 79*
